The structures appear in SMILES notation. The panel holds about 83,000 compounds, 20% with a hit somewhere; the sample as a whole holds those more often.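 Growth was measured after 48 h exposure to one concentration of compound in 96-well plates. Values under 10 count as active.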 A number with no mark means an inactive call. Activity calls are given as the source filed them.

Test systems include NCI-H23 lung; NCI-H322M lung; HOP-62 NSCLC; NCI-H460 lung; HOP-92 NSCLC; NCI-H522 lung; A549/ATCC NSCLC; 786-0 renal; COLO 205 colon; DU-145 prostate; K-562 leukemia; MALME-3M melanoma; MDA-MB-231 breast; RXF 393 renal; SF-268 CNS; SF-295 CNS; SF-539 CNS; UACC-257 melanoma; M14 melanoma; HCT-15 colon.
What all share (assay): NCI-60 one-dose screen, 48 h (100 = growth as untreated, 0 = no growth, -100 = all killed)
Common to all, as to settings: 10 µM unless noted

`COc1cc(NC(=O)CCSc2nc3ccccc3c(=O)n2CCc2ccccn2)cc(OC)c1OC`: the growth is 88.3% with NCI-H23 lung; 88.8% in the assay on NCI-H322M lung; 85.7% with HOP-62 NSCLC; 83.5% in the assay with NCI-H460 lung; 89.1% in the assay with HOP-92 NSCLC; 25% in the assay on NCI-H522 lung. Besides, the growth in the assay with A549/ATCC NSCLC was 84%; in the assay with 786-0 renal, 84.3%; in the assay with COLO 205 colon it was 115%; in the assay on DU-145 prostate, 103%; in the assay on K-562 leukemia it was 94.8%; in the assay with MALME-3M melanoma it was 59%. For the same compound, the growth in the assay on MDA-MB-231 breast was 80.2%; with RXF 393 renal, 75.2%; in the assay with SF-268 CNS, 80.8%; with SF-295 CNS, 88.4%; in the assay on SF-539 CNS, 73.7%; in the assay with UACC-257 melanoma it was 93.2%. In addition, the growth in the assay on M14 melanoma is 103%; in the assay on HCT-15 colon it was 96.4%.

With `O=C(N/N=C/c1ccccc1O)C(=O)Nc1ccc(F)cc1`, the growth was 57.7% with NCI-H23 lung; 26.6% in the assay on NCI-H322M lung; 50.1% with HOP-62 NSCLC; 23.1% in the assay on NCI-H460 lung; 65% with HOP-92 NSCLC; 15.7% in the assay with NCI-H522 lung. The growth in the assay on A549/ATCC NSCLC is 44.8%; in the assay with 786-0 renal, 53.8%; in the assay on COLO 205 colon it was 9.67% (active); with DU-145 prostate it was 46.5%; with K-562 leukemia it was 42.3%; with MALME-3M melanoma it was 70.9%. Also, the growth in the assay on MDA-MB-231 breast is 43.8%; with RXF 393 renal, 74.3%; in the assay with SF-268 CNS, 48.8%; in the assay with SF-295 CNS it was 4.78% (active); in the assay with SF-539 CNS it was 33.7%; in the assay on UACC-257 melanoma it was 27.2%. The growth was 50% in the assay on M14 melanoma and 28.2% in the assay on HCT-15 colon.

Turning to `O=C(Nc1ccc(I)cc1F)c1cc(Br)ccc1O`, the growth was 3.44% (active) with NCI-H23 lung; 7.16% (active) with NCI-H322M lung; -5.03% (active) in the assay with HOP-62 NSCLC; 2.62% (active) in the assay with NCI-H460 lung; -10.8% (active) in the assay with HOP-92 NSCLC; -7.93% (active) in the assay with NCI-H522 lung. The growth in the assay with A549/ATCC NSCLC is 7.17% (active); in the assay with 786-0 renal, 1.97% (active); with COLO 205 colon it was 46.9%; with DU-145 prostate, 14.2%; in the assay on K-562 leukemia, 8.5% (active); with MALME-3M melanoma it was -27.4% (active). In addition, the growth is -21.2% (active) in the assay with MDA-MB-231 breast; 2.4% (active) with RXF 393 renal; 7.21% (active) with SF-268 CNS; -64.9% (active) in the assay with SF-295 CNS; 0.872% (active) in the assay on SF-539 CNS; -18.2% (active) with UACC-257 melanoma. Further, the growth with M14 melanoma was -10.4% (active); in the assay on HCT-15 colon, 0.459% (active).

As to `Cc1ccc(Cn2c(N3CCC(C(=O)NCc4cccs4)CC3)nc3ccccc32)cc1`, the growth in the assay on NCI-H23 lung is 85.2%; in the assay with NCI-H322M lung it was 114%; in the assay on HOP-62 NSCLC it was 85%; in the assay with NCI-H460 lung, 82.5%; with HOP-92 NSCLC, 73.9%; in the assay with NCI-H522 lung it was 107%. Besides, the growth in the assay with A549/ATCC NSCLC is 95%; in the assay with 786-0 renal it was 89.1%; with COLO 205 colon it was 96.9%; in the assay on DU-145 prostate it was 72.8%; with K-562 leukemia, -42.9% (active); with MALME-3M melanoma, 63.6%. In addition, the growth in the assay on MDA-MB-231 breast is 71.3%; in the assay with RXF 393 renal, 80.7%; in the assay on SF-268 CNS it was 72.3%; with SF-295 CNS it was 97%; in the assay on SF-539 CNS, 88%; in the assay on UACC-257 melanoma, 119%. For the same compound, the growth in the assay with M14 melanoma was 31.5%; in the assay on HCT-15 colon it was 87%.

As for `O=C1c2ccccc2C(=O)c2c1ccc1[nH]c(CCl)nc21`, the growth with NCI-H23 lung was 15%; with NCI-H322M lung, 62.5%; in the assay with HOP-62 NSCLC, 25.3%; with NCI-H460 lung, 1.46% (active); with HOP-92 NSCLC it was 32%; in the assay with NCI-H522 lung, -31.5% (active). Further, the growth was 43.8% in the assay with A549/ATCC NSCLC; 28.9% in the assay on 786-0 renal; 29.1% in the assay with COLO 205 colon; 17.1% with DU-145 prostate; 2.91% (active) in the assay on K-562 leukemia; 11.5% in the assay with MALME-3M melanoma. Moreover, the growth in the assay with MDA-MB-231 breast is 37.4%; with RXF 393 renal, 34.7%; with SF-268 CNS, 24.9%; in the assay with SF-295 CNS it was 65.2%; in the assay with SF-539 CNS, 37.9%; with UACC-257 melanoma, 28.8%. The figures for the growth in the assay with M14 melanoma and in the assay on HCT-15 colon were 33.5% and -24.8% (active), respectively.

Turning to `CCOC(=O)c1c2c(c(C)n1Cc1ccc(OC)cc1)-c1oncc1CC2`, the growth with NCI-H23 lung was 87.7%; in the assay with NCI-H322M lung, 78.5%; in the assay with HOP-62 NSCLC, 62%; with NCI-H460 lung, 99.1%; in the assay on HOP-92 NSCLC, 60.6%; with NCI-H522 lung, 99.3%. Also, the growth was 84.8% in the assay on A549/ATCC NSCLC; 79.6% with 786-0 renal; 137% in the assay on COLO 205 colon; 96% with DU-145 prostate; 92% in the assay on K-562 leukemia; 125% in the assay with MALME-3M melanoma. For the same compound, the growth is 115% in the assay with MDA-MB-231 breast; 88.1% with RXF 393 renal; 81.5% in the assay with SF-268 CNS; 91.3% in the assay on SF-295 CNS; 79.5% in the assay with SF-539 CNS; 106% with UACC-257 melanoma. Moreover, the growth was 121% with M14 melanoma and 91.3% with HCT-15 colon.

Consider `COc1ccc(Nc2cc(C)nc(NCc3ccccc3)n2)cc1`, for which the growth in the assay with NCI-H23 lung is 56%; with NCI-H322M lung it was 61.9%; in the assay on HOP-62 NSCLC, 38.5%; in the assay on NCI-H460 lung, 11.9%; in the assay with HOP-92 NSCLC, 21.6%; with NCI-H522 lung, 19.9%. The growth is 7.95% (active) with A549/ATCC NSCLC; 34.1% with 786-0 renal; 3.51% (active) in the assay with COLO 205 colon; 45.4% in the assay on DU-145 prostate; 5.22% (active) with K-562 leukemia; 13.6% with MALME-3M melanoma. For the same compound, the growth was -18.1% (active) in the assay with MDA-MB-231 breast; -16.2% (active) with RXF 393 renal; 47.8% in the assay on SF-268 CNS; -30.7% (active) in the assay with SF-295 CNS; 47.5% in the assay on SF-539 CNS; 46.8% in the assay on UACC-257 melanoma. Moreover, the growth with M14 melanoma was 8.52% (active); in the assay with HCT-15 colon it was 26.1%.

With `NC(CCl)=NCCC[C@H](N)C(=O)O`, the growth is 98.3% with NCI-H23 lung; 99.5% in the assay with NCI-H322M lung; 126% in the assay on HOP-62 NSCLC; 101% in the assay on NCI-H460 lung; 98.3% with HOP-92 NSCLC; 95.4% with NCI-H522 lung. Besides, the growth with A549/ATCC NSCLC was 97.8%; in the assay with 786-0 renal it was 106%; with COLO 205 colon, 104%; with DU-145 prostate, 111%; in the assay on K-562 leukemia, 111%; with MALME-3M melanoma it was 146%. Besides, the growth was 95.8% with MDA-MB-231 breast; 100% in the assay with RXF 393 renal; 108% in the assay with SF-268 CNS; 81.1% in the assay with SF-295 CNS; 103% in the assay with SF-539 CNS; 87.6% with UACC-257 melanoma. In addition, the growth in the assay with M14 melanoma was 88.9%; in the assay with HCT-15 colon, 93.7%.

The values above are taken from PubChem BioAssay (NCI).
